Among all 340,000 compounds or so, about 20 (0.006%) were called active. Calls come from the whole dose curve; as a rule, active = well fitted inhibition curve with a large enough effect; inconclusive = small, poorly fitted or top-dose-only effect; inactive = no such curve, though single readings can be large or run the other way. The entries come from a sample that favours actives as a whole.
biological target: Sphingomyelin phosphodiesterase (Homo sapiens) (UniProt P17405); assay: Inhibitors of Secretory Acid Sphingomyelinase (S-ASM): qHTS; conditions: placental ASM, HMU-PC fluorogenic substrate, 60 min; series mostly up to 57.5 µM
Text: Atherosclerosis is the underlying process for cardiovascular disease and thus is a major contributor to disease burden in the population. […] Thus, selective small molecule inhibitors of S-ASM should block LDL modification and reduce aortic LDL retention and may serve as new agents for the treatment of atherosclerosis. In a collaboration between National Heart, Lung, and Blood Institute and the NCGC a high-throughput amenable screen was developed to identify potent and selective small molecule inhibitors of S-ASM. This enzymatic, fluorescent screen uses an ASM enzyme preparation derived from human placenta and was tested against the NIH Molecular Libraries Small Molecule Repository (MLSMR). NIH Chemical Genomics Center [NCGC] NIH Molecular Libraries Probe Centers Network [MLPCN] MLPCN Grant: MH093173-01 Assay Submitter (PI): Alan Remaley, National Heart, Lung, and Blood Institute and Wei Zhen, NIH Chemical Genomics Center
Two microliters of ASM enzyme (1:150 dilution from stock) are dispensed in 1536-well plate. 23 nL of compound and control are pinned into assay plate using the Kalypsys pintool. The plates are then incubated for 10 minutes at ambient room temperature. Then, 2 uL of the flurogenic substrate, HMU-PC0, (9 uM final) are added to the plate. An incubation for 60 minutes takes place at 37 masculineC. After that, 4 uL of stop solution is added to raise the pH to 10 to end the kinetic reaction. Plate is read on ViewLux, with detection set at Ex = 386 (10) nm and Em = 447 (10) nm.

Chain of Sphingomyelin phosphodiesterase (Homo sapiens) (P17405 47-631 limits assumed): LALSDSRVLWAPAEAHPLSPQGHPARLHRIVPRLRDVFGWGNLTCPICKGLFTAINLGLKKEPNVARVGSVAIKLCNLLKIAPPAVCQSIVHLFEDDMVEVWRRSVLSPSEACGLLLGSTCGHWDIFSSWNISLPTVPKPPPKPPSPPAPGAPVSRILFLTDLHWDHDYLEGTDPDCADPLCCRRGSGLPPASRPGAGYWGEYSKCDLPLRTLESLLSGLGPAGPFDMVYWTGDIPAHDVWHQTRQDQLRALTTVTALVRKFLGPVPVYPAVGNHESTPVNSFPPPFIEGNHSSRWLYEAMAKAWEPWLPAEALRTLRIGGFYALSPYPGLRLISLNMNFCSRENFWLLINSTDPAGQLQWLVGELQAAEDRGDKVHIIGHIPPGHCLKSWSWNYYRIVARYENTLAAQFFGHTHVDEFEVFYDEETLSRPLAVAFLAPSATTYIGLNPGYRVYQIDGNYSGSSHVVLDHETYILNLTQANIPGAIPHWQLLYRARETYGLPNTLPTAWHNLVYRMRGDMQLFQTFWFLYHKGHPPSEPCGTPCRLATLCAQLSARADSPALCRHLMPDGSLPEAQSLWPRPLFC

Potency, inactive:
Cn1cc(C2OC(=O)c3ccccc32)c2ccccc21 (stereo not given)
CSc1nc(C)nc(C2CC2)c1C#N
O=C(NC1CCCC1)C(c1ccccn1)N(C(=O)c1csnn1)C1CCCC1 (stereo not given)
CC(=O)N1CCc2ccc(N)cc21
O=C(Cn1cc(/C=N/NC(=O)c2cccc(C(F)(F)F)c2)c2ccccc21)Nc1ccc(F)cc1
CC(=O)OCC(=O)C1(O)CCC2C3CC(C)C4=CC(=O)CCC4(C)C3C(O)CC21C (stereo not given)
CC1CN(S(=O)(=O)c2ccccc2)C(C)CN1S(=O)(=O)c1ccccc1 (stereo not given)
COc1ccc(Cc2nnc(SCC(=O)N(c3ccccc3)C(C)C)n(N)c2=O)cc1
CCC(=O)Nc1ccc(C(=O)CSc2nnc(CNc3ccc(Cl)cc3)o2)cc1OC
COc1ccccc1C(=O)C(O)c1ccccc1OC (stereo not given)
CN(C(=O)c1cccc(NC(=O)Cc2ccc(NC(=O)C3CCN(C(=O)C4CCCCC4)CC3)cc2)c1)C1CCC1
O=C(CCN1C(=O)[C@@H]2Cc3ccccc3CN2C1=O)NCc1ccccc1
COc1ccccc1C1CC(=O)n2c(nc(-c3ccccc3)c2-c2ccccc2)S1 (stereo not given)
CCCCCCNCCn1cnc2c(N)ncnc21
COC(=O)C1=CN(c2ccc(F)c(F)c2)C=C(C(=O)OC)C1c1ccc([N+](=O)[O-])cc1
CC(C)(C)NC(=O)NC(=O)COC(=O)CCC1CCCCC1
COC(=O)c1c(C)oc(C)c1S(=O)(=O)NCc1ccc(Cl)cc1
Cc1c(Cl)cccc1NC(=O)Nc1ccc(C(=O)N2CCCC2)cc1
COc1cc(OC)cc(C(=O)NCCSCc2ccc(Cl)cc2)c1
COC(=O)c1ccccc1NC(=O)CSc1nc2c(c(=O)[nH]1)CCC2
O=C(NCc1ccncc1)C1CCCN(S(=O)(=O)c2ccc(Br)cc2)C1 (stereo not given)
CCOc1ccc(CCNC(=O)COC(=O)CCS(=O)(=O)c2ccc(C)cc2)cc1OCC
Cc1ccc2c(c1)nnc1nnc(SCC(=O)O)n12
CC1(C)CC(=O)C=C(c2cccc3c2Oc2ccccc2S3)C1
Cc1cc(C)cc(NC(=O)N(C)Cc2ccccc2)c1
CCc1ccc(NC(=O)C(=O)N/N=C(\C)CC(=O)NCCOC)cc1
Cc1cccc(NC(=O)N(Cc2cc3cc(C)cc(C)c3[nH]c2=O)CC2COCCO2)c1 (stereo not given)
CCN(C[C@H]1N[C@@](Cc2ccccc2)(C(=O)OC)[C@H]2C(=O)N(Cc3ccccc3)C(=O)[C@@H]12)C(=O)c1ccc(C)cc1
COC(=O)C1=C(C(=O)OC)C2(OC1c1ccc(Br)cc1)C(=O)c1ccccc1C2=O (stereo not given)
O=C(Nc1ccc([N+](=O)[O-])cc1)C1CC12CCC2 (stereo not given)
COc1ccc(CN(CC(=O)NC2CCCC2)C(=O)CCC(=O)Nc2cc(C)on2)cc1
Cc1oc(C)c(C(=O)NCCCC(=O)O)c1C(=O)NCCCC(=O)O
O=C(NCC1CCCO1)C1CCN(C2CCN(C(=O)C3CCCCC3)CC2)CC1 (stereo not given)
COc1ccc(Nc2ncc(C(=O)N3CCN(c4ccccc4OC)CC3)c3ccccc23)cc1
O=[N+]([O-])c1ccc(S(=O)(=O)Nc2cccc(-c3ccc(N4CCCC4)nn3)c2)cc1
O=C(NCCCN1CCCC1=O)c1cccc(S(=O)(=O)NCc2ccccc2)c1
CCOc1ccc(C(=O)N(Cc2ccc(N(C)C)cc2)C2CCS(=O)(=O)C2)cc1 (stereo not given)
O=C(CCN1C(=O)COc2ccccc21)NCCCN1CCN(c2ccc(F)cc2)CC1
O=C(CNc1cccc(S(=O)(=O)N2CCCCC2)c1)Nc1ccccc1F
COc1ccccc1N1CCC(N2CCN(CC(C)(C)C)C(CCO)C2)CC1 (stereo not given)
COCCN1C(=O)C(=O)/C(=C(/O)c2ccc(S(=O)(=O)N3CCCCC3)cc2)C1c1ccc(OC)c(OC)c1 (stereo not given)
CCC1=NN(C(=O)Cc2ccc([N+](=O)[O-])cc2)C(O)(c2ccc(Br)cc2)C1 (stereo not given)
CC(=O)Nc1nc2c(s1)C(=O)NCC(C)(C)C2
O=C(COc1ccc(F)cc1Br)NCC1COc2ccccc2O1 (stereo not given)
Brc1c(CSc2nncc3ccccc23)nc2ccccn12
COc1cccc(N2CCN(C(=O)Nc3ccc4c(c3)NC(=O)CO4)CC2)c1
COc1ccc(NC(=S)N2N=CCC2c2ccccc2)cc1 (stereo not given)
O=C(CSc1nnnn1-c1ccc(O)cc1)c1ccc(F)cc1
Cn1nc(C(F)(F)F)c2cc(NC(=O)OCC(C)(C)C)sc21
CCN(CC)S(=O)(=O)c1ccc(N2CC(C(=O)NCc3cccnc3)CC2=O)cc1 (stereo not given)
COc1cccc(CNC(=O)CCN2C(=S)NC(C)(C)CC2C)c1 (stereo not given)
COc1ccc(N2C(=O)CCC(C(=O)N(C)C3CCCCC3)C2c2ccc(OC)c(OC)c2)cc1 (stereo not given)
COc1ccc(C(=O)NC(=S)N2CCNC(=O)C2CC(=O)OC(C)C)cc1 (stereo not given)
NC(CSC12CC3CC(CC(C3)C1)C2)C(=O)O (stereo not given)
COC(=O)c1cccc(C(=O)N2CCC(CCC(=O)NCc3ccc(F)cc3)CC2)c1
O=C(CCNC(=O)c1ccc([N+](=O)[O-])cc1)Nc1ccccc1N1CCOCC1
COc1cc2c(cc1OC)C(Cc1cc(OC)c(OC)cc1[N+](=O)[O-])=NCC2
Cc1cccc(NC(=S)NCCc2ccc(F)cc2)c1C
O=C(/C=C/c1cccc([N+](=O)[O-])c1)OCC(=O)N1CCOCC1
N#C/C(C(=O)N1CCOCC1)=C1/SC(Cc2ccc(F)cc2)C(=O)N1c1ccccc1 (stereo not given)
CC(C)(C)C(=O)Nc1c(Br)c(C2CC2)nn1-c1ccccc1
CCOC(=O)C(CC)Sc1ncnc2c1nnn2-c1ccc(F)cc1 (stereo not given)
O=C(Nc1cccc(S(=O)(=O)NC2=NCCC2)c1)C1CCCCC1
COC(=O)c1sccc1-n1cccc1C(=O)C(=O)N1CCCCC1
Cc1ccc2[nH]c(C)c(CCNC(=O)NC3CCCCC3)c2c1
